In PubChem BioAssay AID488840 (Broad Institute, 2010):
About 45 (3%) of roughly 1,400 compounds were called active.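 Rule for the calls: active = half-maximal dose of signal decrease from fit no higher than ten times the top valid tested dose; inconclusive = fit invalid, or curve flat with 30 to 70% inhibition; inactive = the rest.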 These entries were drawn from the full list. Results with a measured potency or affinity are listed apart.

target: Lysine-specific demethylase 4A (Homo sapiens) (UniProt O75164); assay: JMJD2A histone demethylase inhibitors, dose response, selectivity assay for GASC-1 inhibitor project, biochemical, DELFIA europium, cherry-picked samples (AID 488840); conditions: GST-JMJD2A(1-420) H3K9me3 demethylation; series mostly up to 6 µM; activity change, negative = inhibition: at the top concentration;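 note: europium signal reports the dimethyl H3K9 product detected by antibody so inhibitors lower it; 0% = median of neutral control wells and -100% = median of positive control wells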
Sequence (O75164 whole entry, looked up): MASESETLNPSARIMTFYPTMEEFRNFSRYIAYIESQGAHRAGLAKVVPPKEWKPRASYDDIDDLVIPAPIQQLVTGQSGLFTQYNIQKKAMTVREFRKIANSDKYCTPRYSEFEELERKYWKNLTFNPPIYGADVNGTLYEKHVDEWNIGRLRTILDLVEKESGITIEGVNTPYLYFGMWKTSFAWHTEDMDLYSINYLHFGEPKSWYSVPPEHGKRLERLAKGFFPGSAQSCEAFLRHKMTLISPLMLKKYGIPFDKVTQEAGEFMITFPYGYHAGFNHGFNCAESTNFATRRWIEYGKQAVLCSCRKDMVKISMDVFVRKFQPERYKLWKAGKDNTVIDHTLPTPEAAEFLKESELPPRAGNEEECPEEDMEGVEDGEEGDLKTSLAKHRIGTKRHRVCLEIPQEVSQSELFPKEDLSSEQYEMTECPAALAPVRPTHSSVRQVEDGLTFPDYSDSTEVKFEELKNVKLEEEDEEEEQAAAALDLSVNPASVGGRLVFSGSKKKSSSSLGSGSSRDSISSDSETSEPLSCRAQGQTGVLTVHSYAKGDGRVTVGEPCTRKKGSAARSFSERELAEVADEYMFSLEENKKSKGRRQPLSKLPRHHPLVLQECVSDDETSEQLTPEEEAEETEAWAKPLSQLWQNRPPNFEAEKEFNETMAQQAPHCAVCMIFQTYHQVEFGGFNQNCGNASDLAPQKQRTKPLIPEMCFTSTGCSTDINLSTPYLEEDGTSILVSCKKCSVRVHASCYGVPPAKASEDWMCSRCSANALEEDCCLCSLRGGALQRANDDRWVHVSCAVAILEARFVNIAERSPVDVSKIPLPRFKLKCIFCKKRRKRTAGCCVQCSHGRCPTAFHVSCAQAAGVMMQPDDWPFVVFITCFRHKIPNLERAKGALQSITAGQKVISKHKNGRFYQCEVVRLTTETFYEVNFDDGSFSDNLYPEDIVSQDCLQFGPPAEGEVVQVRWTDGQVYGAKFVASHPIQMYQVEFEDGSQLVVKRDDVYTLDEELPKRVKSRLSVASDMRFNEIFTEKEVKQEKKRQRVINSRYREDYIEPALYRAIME

Activity change, negative = inhibition, inactive:
COc1cc2c(cc1OC)C(COc1ccc(F)cc1)NCC2 (centres undefined) -1.68%
CC(C)CN(C(=O)c1ccc(N2CCCC2=O)cc1)c1c(N)n(Cc2ccccc2)c(=O)[nH]c1=O 8.41%
OC(COc1ccc2ccccc2c1Br)Cn1cnc(-c2ccccc2)c1 (centres undefined) -1.19%
COc1ccc2cc3cc(C(=O)N4CCN(C5CCCCC5)CC4)oc3nc2c1 0.0255%
C[C@@H]1CN([C@H](C)CO)C(=O)c2cccc(NS(=O)(=O)c3ccccc3)c2O[C@H]1CN(C)C 5%
COC(=O)c1cc(C#N)c(OC)nc1C 5.1%
CSc1ccc(-c2nc(CSCC(=O)N3CCOCC3)c(C)o2)cc1 4.78%
Cc1ccc(/C=N\NC(=O)c2cc([N+](=O)[O-])cc([N+](=O)[O-])c2)o1 -2.67%
O=C(N/N=C/c1cc([N+](=O)[O-])cc([N+](=O)[O-])c1O)/C(=C\c1cccs1)NC(=O)c1ccccc1 1.28%
COc1cc(C#N)c(N=C(SCC#N)N2CCOCC2)cc1OC -3.54%
Cc1ccc(NC(=O)C(=O)NCCN2CCN(C(=O)C(c3ccccc3)c3ccccc3)CC2)cc1 5.03%
COc1ccc(CCN2C(=O)CC(NNC(=O)c3ccccc3Br)C2=O)cc1 (centres undefined) 5.48%
CNC(=O)/C(C#N)=C/c1c(N(Cc2ccccc2)Cc2ccccc2)nc2ccccn2c1=O -3.91%
O=C(CSc1nnc(CNC(=O)c2ccccc2F)o1)NCCc1ccccc1 3.34%
COc1ccc(NC(=O)C2OC3OC(C)(C)OC3C3OC(C)(C)OC23)cc1 (centres undefined) 3.01%
C=CCOc1ccc(C(=O)NC2CCCCC2)cc1 -3.43%
Cc1cc(=O)[nH]c(CN2CCOCC2)n1 0.421%
COc1ccc(N2CCN(C(=O)c3nn(C)c4c3CS(=O)(=O)c3ccccc3-4)CC2)cc1 1.99%
O=c1cc(NC2CCCCCC2)[nH]c(=O)[nH]1 -9.15%
CCCc1nn2c(=O)cc(CSCC(=O)Nc3ccccc3)nc2s1 -2.93%
Cc1nnsc1C(=O)NNS(=O)(=O)c1ccccc1 0.407%
CCC(=O)N1CCc2cc(S(=O)(=O)CCC(=O)Nc3cccc(F)c3)ccc21 3.52%
C#CCOCCOCCOCCNc1nc(N2CCOCC2)nc(N2CCN(C(=O)[C@H](Cc3cc4ccccc4[nH]3)n3cc([C@@H](N)CC(C)C)nn3)CC2)n1 -4.26%
CC(=O)Nc1ccc(NC(=O)C2CCN(C(=O)c3cccs3)CC2)cc1 -8.37%
COc1ccc(NC(=S)N2CCC(C(=O)N3CCCCCC3)CC2)cc1 0.103%
CCC(CC)NC(=O)CSc1nnc(-c2ccc(OC)cc2)n1C(C)C -3.51%
Cc1ccc(CNC(=O)CCC2CCCN(Cc3ccc4cccc(F)c4n3)C2)o1 (centres undefined) 1.48%
COc1ccc(/C=N/Nc2cc(=O)n(C)c(=O)n2C)cc1OC -8.8%
CC1=NN(C(=O)Cc2ccccc2)C(O)(c2cccnc2)C1 (centres undefined) 2.71%
C#CCOCCOCCOCCNc1nc(N2CCN(C(=O)[C@H](CCCCN)n3cc(CN)nn3)CC2)nc(N2CCN(C(=O)[C@H](CCC(=O)O)n3cc([C@@H](N)CCSC)nn3)CC2)n1 1.72%
CCN(CC)C(=O)[C@H]1CC(CC(=O)NC/C=C(\C)CCC=C(C)C)C(=O)N2CCc3c([nH]c4ccccc34)[C@]12C (some centres undefined) 7.5%
Cc1ccc(/C(N)=N/OC(=O)CCC2CCCCC2)cc1 0.447%
O=c1cc(N2CCc3ccccc32)[nH]c(=O)n1-c1ccccc1 4.98%
CCc1ncc(C)[nH]1 -14.1%
Cc1noc(C)c1COc1ccc(C(=O)NCC2CCCO2)cc1 (centres undefined) -4.92%
O=c1cc(-c2ccc(O)c(O)c2)oc2c(C3O[C@H](CO)[C@@H](O)[C@H](O)[C@H]3O)c(O)cc(O)c12 (some centres undefined) -24%
CCC(C)NC(=S)N1CCN(C)CC1 (centres undefined) 1.71%
COc1cccc(NC(=O)N2CCN(c3cccc(C)c3)C(C)C2)c1 (centres undefined) 0.171%
COC(=O)[C@]1(Cc2ccccc2)N[C@H](CN(C)C(=O)Nc2ccccc2)[C@@H]2C(=O)N(C)C(=O)[C@@H]21 6.68%
O=C(NCc1nnc(SCC(=O)N2CCCC2)o1)c1ccccc1F -1.83%
O=[N+]([O-])c1ccccc1N/N=C\c1ccccc1Cl -1.83%
CCC(=O)Nc1ccccc1Nc1cc(C#N)c(C#N)cc1[N+](=O)[O-] -1.89%
Cc1ccc(Nc2nnc(SCC(=O)N(C)C3CCS(=O)(=O)C3)s2)cc1 (centres undefined) 3.34%
CCO[C@@H]1OC(C(=O)NC2CC2)=C[C@H](c2c[nH]c3ccccc23)[C@H]1CCCO -1.12%
Cc1occc1-c1nnc(SCC(=O)c2cc3ccccc3oc2=O)o1 2.21%
O=C(NCCCn1ccnc1)c1cc2c(ccc3ccccc32)o1 4.32%
COc1ccccc1NC(=O)COC(=O)/C=C/c1cccs1 4.06%
COc1ccccc1NC(=O)c1cccs1 -1.95%
Cc1ccc(C(=O)NCCCCNC(=O)c2ccc(C)o2)o1 -5.72%
COC(=O)C1=C(C)OC(N)=C(C#N)C1c1cc2cccc(C)c2nc1Cl (centres undefined) 3.92%
CC(C)=CC(=O)O[C@@H]1Cc2c(ccc3ccc(=O)oc23)OC1(C)C -0.336%
c1ccc2c(c1)ccc1nnc(-c3ccc4c(c3)OCO4)n12 3.37%
CS(=O)(=O)N(CC(=O)N1CCCCCC1)c1ccccc1 -5.65%
C[C@H](CO)N1C[C@H](C)[C@@H](CN(C)Cc2ccncc2)Oc2c(NC(=O)Cc3ccccc3)cccc2C1=O 5.08%
O=C(Nc1cccnc1)c1ccc2c(c1)C(=O)N(Cc1cccnc1)C2=O -1.63%
CCOC(=O)CSc1nc2sc(C)c(C)c2c(=O)[nH]1 -5.03%
Cn1c(=O)c(-c2ccccc2)nn2c3ccccc3nc12 -0.768%
Cc1ccc(Nc2c(-c3ccccn3)nc3cc(C)ccn23)cc1 -3.14%
c1ccc(-c2nc(-c3ccco3)cs2)nc1 1.76%
Clc1ccccc1Cn1nnc2c(NCCN3CCOCC3)ncnc21 -12%
Cc1ccc(NC(=O)c2cccc3c2C(=O)N(C2CCCCC2)C3)c(C)c1 -3.71%
Cc1ccc(S(=O)(=O)Nc2ccc3c(c2)C(=O)N([C@H](C)CO)C[C@H](C)[C@@H](CN(C)Cc2ccc(-c4ccccc4)cc2)O3)cc1 20.7%
Cc1nn(C)c(N)c1C(O)(c1nccn1C)C(F)(F)F (centres undefined) 7.95%
O=C(NCC(c1ccco1)N1CCCCC1)c1ccc(OCc2ccccc2)cc1 (centres undefined) -0.883%
